Assay results taken from PubChem BioAssay (EPA / NIEHS).
Records with an inconclusive call do not appear. Activity calls are given as the source filed them. The calls were made as follows: active = hit-call score of the fitted dose curve at least 0.9, where 1 is the maximum; inconclusive = response in the unintended direction; inactive = score below 0.9.

Test: Tanguay_ZF_120hpf_NC_legacy: (Legacy) Oregon State University Tanguay Lab 120 Hour Post-fertilization zebrafish Assay for Notochord and Tail Malformation (AID 2283656)
Protocol: Tanguay_ZF_120hpf_legacy is a whole embryo, multiplexed endpoint assay using zebrafish larvae exposed for 120 hours post fertilization on a 96-well plate.Tanguay_ZF_120hpf_NC_legacy is one of one assay component(s) measured or calculated from the Tanguay_ZF_120hpf_legacy assay. It is designed to make measurements of zebrafish development as detected with brightfield microscopy of developing zebrafish embryos.Data from the assay component Tanguay_ZF_120hpf_NC_legacy was analyzed into 1 assay endpoints. This assay endpoint, Tanguay_ZF_120hpf_NC_legacy, was analyzed in the positive analysis fitting direction relative to DMSO as the negative control and baseline of activity. Using a type of morphology reporter, gain-of-signal activity can be used to understand changes in developmentals as they relate to the whole embryo. To generalize the intended target to other relatable targets, this assay endpoint is annotated to the zebrafish development intended target family, where the subfamily is embryonic notochord morphogenesis.
Zebrafish husbandry: Tropical 5D wild-type adult zebrafish were housed in at an approximate density of 1000 per 100 gallon tank at the Sinnhuber Aquatic Research Laboratory, Oregon State University, Corvallis, OR. Each tank was kept at standard laboratory conditions of 28C on a 14-h light/10-h dark photoperiod in fish water consisting of reverse osmosis water supplemented with a commercially available salt (Instant Ocean). Spawning funnels were placed into the tanks the night prior, and embryos were collected and staged. To increase bioavailability, the chorion was enzymatically removed using pronase (63.6mg/ml, >/= 3.5U/mg, Sigma-Aldrich: P5147) at 4 hours post fertilization (hpf) using a custom automated dechorionator.Chemical exposures: Six hpf dechorionated embryos were placed 1 embryo per well in a 96-well plate prefilled with 90 ul of EM using automated embryo placement systems (AEPS). Ten microliters of each row of dilution plate 2 was added to 2 exposure plates. The final DMSO concentration used was 0.64% (vol/vol). Thirty-two embryos were also exposed to 5uM trimethyltin chloride (positive control). Plates were sealed to prevent evaporation and foil covered to reduce light exposure and kept in a 28C incubator. Embryos were statically exposed until 120 hpf. At 24 hpf, embryos were assessed for photomotor response using a custom photomotor response analysis tool (PRAT) and for developmental toxicity endpoints (MO24: mortality at 24 hpf, DP: developmental progression, SM: spontaneous movement, and NC: notochord distortion). At 120 hpf, locomotor activity was measured using Viewpoint Zebralab and assessed for 18 endpoints. Zebrafish acquisition and analysis program (ZAAP), a custom program designed to inventory, acquire, and manage zebrafish data, was used to collect developmental endpoints as either present or absent (i.e., binary responses were recorded). If mortality occurred for an embryo (at either 24 or 120 hpf), the non-mortality endpoints were not measured.

Compound | outcome
C=CCCCCCCCCCCCC | inactive
NC=O | inactive
CN(C)C(=O)NC1(c2ccccc2)CCN(CC[C@@]2(c3ccc(F)c(F)c3)CN(C(=O)c3ccccc3)CCO2)CC1 | inactive
O=C1O[C@H]([C@H](O)CO)C(O)=C1O | inactive
COC(=O)CCC(=O)OC | inactive
O=C(O)c1[nH]n(-c2ccc(S(=O)(=O)O)cc2)c(=O)c1N=Nc1ccc(S(=O)(=O)O)cc1 | inactive
COC(=O)CCCC(=O)OC | inactive
CCCC(=O)O | inactive
O=C(N[C@@H](c1ccccc1)[C@@H]1CCCCN1)c1cccc(C(F)(F)F)c1Cl | inactive
O=NO | inactive
COC(=O)[C@H]1[C@H]2C[C@@H]3c4[nH]c5cc(OC)ccc5c4CCN3C[C@H]2C[C@@H](OC(=O)c2cc(OC)c(OC)c(OC)c2)[C@@H]1OC | inactive
CO[C@@H]1COCC[C@@H]1N[C@@H]1CC[C@@](C(=O)N2CCc3ncc(C(F)(F)F)cc3C2)(C(C)C)C1 | inactive
CCCC[C@H]1CN(CC2CCOCC2)C(=O)OC12CCN(C1(C)CCN(C(=O)c3c(C)ncnc3C)CC1)CC2 | inactive
CS(=O)(=O)c1ccc([C@@H](C[C@H]2CCC(=O)C2)C(=O)Nc2cnccn2)cc1Cl | inactive
CCc1nc(N)nc(N)c1-c1ccc(Cl)cc1 | inactive
COc1ccc(C(=O)Nc2nc3ccccc3c(NCc3ccccc3)c2C#N)cc1 | inactive
CCCCCCCCCCCCCCCCO | inactive
O=C1CCCCC1 | inactive
CC(=O)O | inactive
CC(N)=O | inactive

Compound | outcome
Cc1ccc(-c2cc(C(F)(F)F)nn2-c2ccc(S(N)(=O)=O)cc2)cc1 | inactive
O=C(Oc1ccccc1)c1cccc(C(=O)Oc2ccccc2)c1 | inactive
NC(=Nc1ccccc1)Nc1ccccc1 | inactive
O=[Si]=O | inactive
O=C(O)CC(O)(CC(=O)O)C(=O)O | inactive
NC1CCCCC1 | inactive
CCCCC(CC)COP(=O)(OCC(CC)CCCC)OCC(CC)CCCC (stereo not given) | inactive
CCC(C)N(C)C(=O)c1cc2ccccc2c(-c2ccccc2Cl)n1 (stereo not given) | inactive
Cc1cc(SC2=C(O)C[C@@](CCc3ccc(N)cc3)(C(C)C)OC2=O)c(C(C)(C)C)cc1CO | inactive
N[C@@H](Cc1c[nH]c2ccccc12)C(=O)O | inactive
Cc1occc(=O)c1O | inactive
CCCCCCC(CCCCCCCCCCC(=O)OCC(COC(C)=O)OC(C)=O)OC(C)=O (stereo not given) | inactive
O=C1OC(c2ccc(O)cc2)(c2ccc(O)cc2)c2ccccc21 | inactive
CCCCCCCC(=O)OC | inactive
C/C=C/c1ccc(OC)cc1 | inactive
CCCCCCC(C=O)=Cc1ccccc1 | inactive
CN(C)CCCN1c2ccccc2Sc2ccc(Cl)cc21 | inactive
CCOCCOCCO | inactive
CC(C)(C)c1ccccc1 | inactive
Oc1ccccc1O | inactive
